Measurements taken from PubChem BioAssay.
Active and inactive are the calls of the source.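 How the source made its calls, unless noted: active means visual image review flags a hit and inhibition of aggregation exceeds 20%; inconclusive means visual hit but inhibition at or below 20%; inactive means no hit on visual image review.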

Key:
[1] = inhibitors of TNFa-induced NFkB p65 translocation, primary screen, imaging, HUVEC, MLSMR starter and 10KST1 sets (AID 438;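 active means inhibition above 20% together with a positive visual image hit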;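 further: compound added about 3h40 before a 20 min TNFalpha stimulation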;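 on inhibition: signal is the nuclear over cytoplasmic p65 intensity ratio per well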); details: HUVEC TNFa-induced p65 nuclear translocation; cell count: measured here: nuclei count (cytotoxicity indicator), at 2.08 µM; inhibition: at 2 µM, stronger effect = higher value, 0% TNFa-plus-vehicle, 100% no-TNFa wells
[2] = reduction of polyQ htt aggregates in cells – imaging, exon1htt(103Q)mCFP cells, high-content imaging, primary screen (AID 483); details: exon1htt(103Q)mCFP cell line, aggregate imaging, at 2 µM; inhibition of aggregation: stronger effect = higher value; nuclei count: measured here: cell count, toxicity;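 further: compound exposure lasted 3 days before fixation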;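 on nuclei count: percent of the per-plate median nuclei count of sample wells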
[3] = endothelial E-selectin expression blockers – imaging, HUVEC, immunofluorescence, MLSMR starter and 10KST1 sets, primary screen (AID 487;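 active means visually confirmed hit in the image check and inhibition above 20%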;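 on inhibition: signal is fraction of cell area covered by stained E-selectin grains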;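 on nuclei count: 100% = median nuclei count of all wells on the same plate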); details: HUVEC TNFalpha-induced E-selectin immunofluorescence imaging, at 2 µM; inhibition: stronger effect = higher value; nuclei count: measured here: cell number, toxicity
[4] = target: Voltage-gated potassium channel subunit beta-2 (Rattus norvegicus) (UniProt P62483); experiment: inhibitors of rat Kvbeta2 reductase activity – biochemical, NADPH fluorescence, primary screen (AID 622;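 active means fluorescence slope higher than the sample average by over 3 SD, cut at about -0.22 in these data, passing the limit was not always enough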;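 further: slope of raw intensity against log time taken from 70 to 1610 s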); details: recombinant KvBeta, 4-cyanobenzaldehyde reduction, at 10 µM, stronger effect = higher value
[5] = target: Voltage-gated potassium channel subunit beta-2 (Rattus norvegicus) (UniProt P62483); experiment: enhancers of rat Kvbeta2 NADPH turnover – biochemical, NADPH fluorescence, primary screen (AID 623;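 active means NADPH fluorescence slope more negative than the mean of all samples by about 3 SD, 99.7% confidence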;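 further: fluorescence intensity change per second fitted from 20 to 320 s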); details: Recombinant KvBeta, NADPH fluorescence decrease slope, 10 min; at 10 µM; stronger effect = lower value
[6] = target: Alpha-2C adrenergic receptor (Homo sapiens) (UniProt P18825); experiment: compounds altering alpha2C-coupled GIRK flux – cell-based, HEK293 alpha2C/GIRK1/2, thallium flux, primary screen (AID 624;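 active means fluorescence slope after compound addition differing from the mean of all screened samples at 99.7% confidence, in either direction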;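 further: slope of fluorescence ratio to pre-addition baseline per second over 15 to 24 s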); details: thallium flux BTC fluorescence, at 10 µM, actives lie on both sides
[7] = blockers of RIG-like receptor reporter activation – cell-based, Sendai virus stimulus, luciferase, 10K MLSCN set, TLR/RLR signaling modifier project, primary screen (AID 602276;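 active means inhibition at or above 50% at 10 µM; inactive means inhibition below 50%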;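 further: firefly luciferase from ISG56 promoter only with Renilla not read in this screen; 0% = Sendai virus plus DMSO and 100% = medium plus DMSO without virus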); details: HEK293 RL24 IRF3 luciferase reporter, at 10 µM, stronger effect = higher value
[8] = TLR3 IRF3 reporter activation blockers – cell-based, poly I:C stimulus, luciferase, 10K MLSCN set, primary screen (AID 602277;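 active means inhibition of the reporter signal at or above 50%; inactive means inhibition below 50%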); details: HEK293-TLR3 RL24 IRF3 luciferase reporter, at 10 µM, stronger effect = higher value

Sequence of Alpha-2C adrenergic receptor (Homo sapiens) (P18825 whole entry, looked up): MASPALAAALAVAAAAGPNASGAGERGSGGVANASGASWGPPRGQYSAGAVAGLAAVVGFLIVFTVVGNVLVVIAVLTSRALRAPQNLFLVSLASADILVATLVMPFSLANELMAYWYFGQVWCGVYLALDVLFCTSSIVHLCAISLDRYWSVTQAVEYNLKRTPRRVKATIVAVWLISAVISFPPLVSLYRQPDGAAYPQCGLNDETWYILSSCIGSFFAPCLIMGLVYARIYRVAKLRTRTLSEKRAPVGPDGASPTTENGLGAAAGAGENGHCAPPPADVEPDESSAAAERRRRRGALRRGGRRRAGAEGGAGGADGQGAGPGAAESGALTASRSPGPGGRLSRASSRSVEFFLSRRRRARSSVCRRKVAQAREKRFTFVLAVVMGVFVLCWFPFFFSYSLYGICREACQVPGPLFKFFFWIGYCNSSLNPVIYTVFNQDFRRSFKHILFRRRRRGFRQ
Sequence of Voltage-gated potassium channel subunit beta-2 (Rattus norvegicus) (P62483 whole entry, looked up): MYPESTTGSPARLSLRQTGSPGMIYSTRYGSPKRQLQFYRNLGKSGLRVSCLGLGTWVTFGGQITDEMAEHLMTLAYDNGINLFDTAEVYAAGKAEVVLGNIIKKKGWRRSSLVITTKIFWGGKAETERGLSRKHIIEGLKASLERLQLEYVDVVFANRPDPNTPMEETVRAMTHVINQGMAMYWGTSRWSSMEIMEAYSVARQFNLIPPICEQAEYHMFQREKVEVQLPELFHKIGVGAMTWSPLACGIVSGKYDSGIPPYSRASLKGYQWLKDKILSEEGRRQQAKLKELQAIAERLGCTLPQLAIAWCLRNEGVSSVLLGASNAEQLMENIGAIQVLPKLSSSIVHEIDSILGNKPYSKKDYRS

| SMILES | cell count [1] | inhibition [1] | inhibition of aggregation [2] | nuclei count [2] | inhibition [3] | nuclei count [3] | fluorescence slope [4] | NADPH fluorescence slope [5] | slope [6] | inhibition [7] | inhibition [8] |
| --- | --- | --- | --- | --- | --- | --- | --- | --- | --- | --- | --- |
| CCCCOC(=O)n1c(SCC(=O)N(CC)CC)nc2ccccc21 | 307 | 5.3% (inactive) | 1.4% (inactive) | 107% | 10% (inactive) | 106% | -0.585 (inactive) | -3.7e-07 (inactive) | 0.00671 (inactive) | -15.8% (inactive) | -54.6% (inactive) |
| CC1(C)CC(=O)C(C=NCC2CCNCC2)=C(O)C1 | 249 | -2.1% (inactive) | 6.8% (inactive) | 74.8% | -10.9% (inactive) | 116% | -0.466 (inactive) | -4.9e-06 (inactive) | 0.00268 (inactive) | 3.67% (inactive) | 27.1% (inactive) |
| c1coc(CN2CN=C(Nc3nc4ccccc4s3)NC2)c1 | 604 | -1.5% (inactive) | -13.8% (inactive) | 106% | 13.3% (inactive) | 109% | -0.357 (inactive) | -2.5e-05 (inactive) | 0.00455 (inactive) | -12.9% (inactive) | -7.25% (inactive) |
| CC1CC(C)CN(c2ncnc3c2cnn3-c2ccc(Cl)cc2)C1 (stereo not drawn) | 584 | 3.4% (inactive) | 12.1% (inactive) | 79.5% | -52.4% (inactive) | 112% | -0.504 (inactive) | -2e-05 (inactive) | 0.00874 (inactive) | 37.3% (inactive) | 11.5% (inactive) |
| Cc1ccc2nc(-c3ccc4c(c3)OCCO4)cc(C(=O)O)c2c1 | 337 | -10.3% (inactive) | -4.5% (inactive) | 111% | 30.4% (inactive) | 89.9% | -0.299 (inactive) | -4e-05 (inactive) | 0.00454 (inactive) | -13.7% (inactive) | 98.1% (active) |
| COc1ccc(N2Cc3ccccc3C2)cc1Cl | 579 | -12.3% (inactive) | -13.8% (inactive) | 84% | -2% (inactive) | 98.5% | -0.527 (inactive) | -2.4e-05 (inactive) | 0.00436 (inactive) | -31.1% (inactive) | -55.5% (inactive) |
| O=C1CCn2nc(-c3ccc(Cl)cc3)cc2N1 | 557 | -0.5% (inactive) | -106% (inactive) | 1.2% | -66.1% (inactive) | 118% | -0.601 (inactive) | -3.8e-05 (inactive) | 0.00658 (inactive) | -20.1% (inactive) | -53% (inactive) |
| O=C(Nc1ccc(Cc2ccc(NC(=O)N3CCOCC3)cc2)cc1)N1CCOCC1 | 494 | -2% (inactive) | 15.7% (inactive) | 61.1% | 30.5% (inactive) | 82.3% | -0.416 (inactive) | -2.3e-05 (inactive) | 0.0036 (inactive) | 0.542% (inactive) | -1.84% (inactive) |
| CC(C)(C)C(=O)/C=C(\N)c1ccccn1 | 404 | -5% (inactive) | 15.3% (inactive) | 89.1% | -33.9% (inactive) | 108% | -0.466 (inactive) | -5.5e-05 (inactive) | 0.00639 (inactive) | -0.411% (inactive) | 2.89% (inactive) |
| CCC(C(=O)N1CCc2cc(OC)c(OC)cc2C1)c1ccccc1 (stereo not drawn) | 598 | 5% (inactive) | -8.2% (inactive) | 88.6% | 11.7% (inactive) | 103% | -0.478 (inactive) | 5.9e-06 (inactive) | 0.00474 (inactive) | 3.51% (inactive) | 6.78% (inactive) |
| N#Cc1nc(COc2ccccc2)oc1NCCCn1ccnc1 | 371 | 5.2% (inactive) | 0.8% (inactive) | 95.5% | 6.7% (inactive) | 90.9% | -0.629 (inactive) | -1.3e-05 (inactive) | 0.00641 (inactive) | -11.6% (inactive) | -1.22% (inactive) |
| Cc1ccc(-c2cc(C(=O)Nc3cc(C)on3)c3ccccc3n2)c(C)c1 | 688 | 1.1% (inactive) | 11.6% (inactive) | 111% | -17.5% (inactive) | 115% | -0.543 (inactive) | -4.3e-05 (inactive) | 0.00596 (inactive) | 10.5% (inactive) | 38.8% (inactive) |
| O=C(c1cnn2c(C(F)(F)F)cc(-c3ccco3)nc12)N1CCc2ccccc2C1 | 516 | 2% (inactive) | 22.2% (inactive) | 92.9% | -11.7% (inactive) | 67% | -0.327 (inactive) | 1.7e-05 (inactive) | 0.00417 (inactive) | -19% (inactive) | -13.6% (inactive) |
| COc1ccc(-c2noc(CSc3nc(N)c(-c4ccccc4)c(=O)[nH]3)n2)cc1OC | 338 | 5.8% (inactive) | -0.8% (inactive) | 97.1% | -12.1% (inactive) | 122% | -0.441 (inactive) | 2.8e-05 (inactive) | 0.00653 (inactive) | 12% (inactive) | 15.6% (inactive) |
| O=C(c1cnn2c(C(F)F)cc(C3CC3)nc12)N1CCOCC1 | 666 | -0.3% (inactive) | 3.1% (inactive) | 96.7% | -13.3% (inactive) | 94.3% | -0.376 (inactive) | 2.5e-06 (inactive) | 0.00295 (inactive) | 6.43% (inactive) | 18.5% (inactive) |
| Clc1ccc(CSc2nnc(Cn3cnc4ccccc43)o2)cc1 | 618 | -2.5% (inactive) | 20.9% (inactive) | 72.2% | -1.1% (inactive) | 98.2% | -0.48 (inactive) | -1.4e-05 (inactive) | 0.00613 (inactive) | -20.9% (inactive) | -27.5% (inactive) |
| CC1=C(C(=O)NCc2ccccc2)C(c2ccccc2OCC(N)=O)NC(=O)N1 (stereo not drawn) | 355 | -8.1% (inactive) | 14.3% (inactive) | 96.4% | -16.7% (inactive) | 98.2% | -0.428 (inactive) | 7.3e-06 (inactive) | 0.00981 (inactive) | 6.63% (inactive) | 14.9% (inactive) |
| CCN(CC)CCOC(=O)c1c(C)oc2ccc(O)cc12 | 418 | 11.9% (inactive) | -8.4% (inactive) | 74.1% | 30.6% (inactive) | 106% | -0.5 (inactive) | -8e-05 (inactive) | 0.00511 (inactive) | 8.25% (inactive) | 6.72% (inactive) |
| COc1cccc(C(=O)OCn2nnc3ccccc3c2=O)c1 | 592 | -5.6% (inactive) | 16.9% (inactive) | 89.6% | -14.7% (inactive) | 119% | -0.616 (inactive) | 4.3e-05 (inactive) | 0.00615 (inactive) | 17.1% (inactive) | 31.3% (inactive) |
| CN(CC(=O)NCCC1=CCCCC1)S(=O)(=O)c1ccc2c(c1)CCC(=O)N2 | 603 | 16.1% (inactive) | 19% (inactive) | 111% | -110% (inactive) | 141% | -0.505 (inactive) | 1.1e-05 (inactive) | 0.00584 (inactive) | -4.9% (inactive) | 16.8% (inactive) |
| Cc1cc(C)c(C#N)c(SCc2ccc(C#N)cc2)n1 | 609 | -7.7% (inactive) | -4.1% (inactive) | 52% | 40.3% (inactive) | 104% | -0.435 (inactive) | -5.8e-05 (inactive) | 0.00656 (inactive) | 5.07% (inactive) | -3.75% (inactive) |
| CCC(C)(C)n1nnnc1C(c1cc2cc(C)ccc2[nH]c1=O)N1CCCC1 (stereo not drawn) | 353 | 4.2% (inactive) | -27.7% (inactive) | 103% | -273% (inactive) | 110% | -0.43 (inactive) | 2.7e-05 (inactive) | 0.00689 (inactive) | 13.6% (inactive) | 28.7% (inactive) |
| CCOC(=O)C1=C(O)C(=O)N(c2ccc(S(N)(=O)=O)cc2)C1c1ccccc1 (stereo not drawn) | 431 | -0.4% (inactive) | -10.8% (inactive) | 108% | -31.8% (inactive) | 117% | -0.61 (inactive) | -1.5e-05 (inactive) | 0.00391 (inactive) | 2.23% (inactive) | -14.6% (inactive) |
| COc1ccc(C(=O)c2ccccc2)c(O)c1 | 585 | -2.6% (inactive) | 6.6% (inactive) | 94.1% | 1.3% (inactive) | 97.5% | -0.443 (inactive) | 2.6e-05 (inactive) | 0.00543 (inactive) | -1.71% (inactive) | -8.45% (inactive) |
| COc1ccc(OCC(=O)N2CC3(C)CC2CC(C)(C)C3)cc1 (stereo not drawn) | 403 | -0.6% (inactive) | -6.4% (inactive) | 122% | -55.8% (inactive) | 97.4% | -0.495 (inactive) | -6.6e-06 (inactive) | 0.004 (inactive) | 20% (inactive) | 26.7% (inactive) |
| CCOC(=O)c1ccccc1NC(=O)c1ccc(NS(C)(=O)=O)cc1 | 485 | -2.2% (inactive) | 10.4% (inactive) | 90.2% | 26.8% (inactive) | 86% | -0.473 (inactive) | -6e-06 (inactive) | 0.00606 (inactive) | 6.8% (inactive) | 11.4% (inactive) |
| COc1ccc(CCNc2nc(N3CCOCC3)nc(N3CCOCC3)n2)cc1OC | 229 | 10.4% (inactive) | 14.9% (inactive) | 66.5% | 15.6% (inactive) | 91.3% | -0.515 (inactive) | -3.3e-05 (inactive) | 0.00378 (inactive) | 15.3% (inactive) | 10.3% (inactive) |
| Cc1oc(-c2ccc(Cl)cc2)nc1CS(=O)CC(=O)NCCCN(C)C1CCCCC1 (stereo not drawn) | 584 | 3.8% (inactive) | -6.2% (inactive) | 94.6% | -47% (inactive) | 127% | -0.603 (inactive) | 1.3e-05 (inactive) | 0.00462 (inactive) | 15.7% (inactive) | 30.4% (inactive) |
